# A number with no mark means an inactive call. Results filed as inconclusive are left out. Where a call stands in place of a potency, no number is given. Active and inactive are the calls of the source. The call rests on the fitted dose curve; in most records, active means well fitted curve in the direction sought with a large enough effect in the repeat runs; inconclusive means weak or mixed curves; inactive means no such curve, though single readings can be large; an effect the other way counts as inactive or inconclusive.
# Key:
# [1] = Human pregnane X receptor (PXR) small molecule agonists, qHTS cell viability counter screen (AID 1346977); further: nearly all actives have a fitted effect of over 50% in size; further: potency means the concentration at half of the fitted maximal effect
# How it was run: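 Cytotoxicity counter screen run in the same wells as the PXR luciferase assay, using PXR-Luc HepG2 cells in charcoal-stripped serum medium. Viability: CellTiter-Fluor fluorescence after 24hr compound treatment.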
# [2] = Caspase-3/7 induction in HepG2 cells by small molecules, qHTS assay (AID 1346978); further: nearly all actives have a fitted effect of over 15% in size
# How it was run: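 Wild-type HepG2 cells, 2,000/well, settled 5 hr at 37 C and 5% CO2, then compound-treated for 17 hr; caspase-3/7 activity read by luminescent Caspase-Glo 3/7 after 30 min at room temperature.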
# [3] = Caspase-3/7 induction in CHO-K1 cells by small molecules, qHTS cell viability counter screen (AID 1346979); further: nearly all actives have a fitted effect of over 35% in size; further: potency means the concentration at half of the fitted maximal effect
# How it was run: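 Cytotoxicity counter screen run in parallel with the caspase-3/7 assay: CHO-K1 cells, 16hr compound treatment at 37C, then CellTiter-Fluor for 1hr before fluorescence reading.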
# [4] = Caspase-3/7 induction in CHO-K1 cells by small molecules, qHTS assay (AID 1346980); further: nearly all actives have a fitted effect of over 15% in size
# How it was run: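 Wild-type CHO-K1 cells exposed to compounds for 17hr at 37 C, 5% CO2. Caspase-3/7 activity then measured by Caspase-Glo 3/7 luminescence after 30min at room temperature.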
# [5] = Caspase-3/7 induction in HepG2 cells by small molecules, qHTS cell viability counter screen (AID 1346981); further: nearly all actives have a fitted effect of over 30% in size; further: potency means the concentration at half of the fitted maximal effect
# How it was run: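 Wild-type HepG2 cells, 2,000/well, settled 5 hr at 37 C, 5% CO2 before compound addition. Viability read by CellTiter-Fluor fluorescence, reagent added after 16 hr compound exposure, then 1 hr at 37C, in the same wells as the caspase read.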
# [6] = target: Nuclear receptor subfamily 1 group I member 2 (Homo sapiens) (UniProt O75469); experiment: Human pregnane X receptor (PXR) small molecule agonists, qHTS assay (AID 1346982); further: nearly all actives have a fitted effect of over 35% in size
# Chain of Nuclear receptor subfamily 1 group I member 2 (Homo sapiens) (O75469 whole entry, looked up): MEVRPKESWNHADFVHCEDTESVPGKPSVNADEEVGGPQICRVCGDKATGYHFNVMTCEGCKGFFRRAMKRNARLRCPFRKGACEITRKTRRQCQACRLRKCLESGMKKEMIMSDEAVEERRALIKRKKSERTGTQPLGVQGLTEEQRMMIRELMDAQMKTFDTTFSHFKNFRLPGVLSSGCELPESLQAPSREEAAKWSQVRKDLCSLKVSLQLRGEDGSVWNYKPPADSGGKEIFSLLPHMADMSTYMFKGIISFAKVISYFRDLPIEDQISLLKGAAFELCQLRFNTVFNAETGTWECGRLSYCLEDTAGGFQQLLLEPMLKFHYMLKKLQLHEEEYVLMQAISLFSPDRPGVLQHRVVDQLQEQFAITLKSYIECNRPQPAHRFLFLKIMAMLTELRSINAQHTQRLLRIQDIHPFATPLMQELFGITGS
# How it was run: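 PXR-Luc HepG2 reporter cells (CYP3A4-driven luciferase) in 5% charcoal-stripped FBS medium, plated 5 h before compound addition, then treated 24 h at 37C. Luciferase read by ONE-Glo luminescence after 30 min at room temperature.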
# [7] = target: Cytochrome P450 2D6 (Homo sapiens) (UniProt P10635); experiment: Cytochrome P450 Family 2 Subfamily D Member 6 (CYP2D6) small molecule antagonists: luciferase reporter qHTS assay (AID 1671196); further: nearly all actives have a fitted effect of over 50% in size; further: potency means the concentration at half of the fitted maximal effect
# Chain of Cytochrome P450 2D6 (Homo sapiens) (P10635 whole entry, looked up): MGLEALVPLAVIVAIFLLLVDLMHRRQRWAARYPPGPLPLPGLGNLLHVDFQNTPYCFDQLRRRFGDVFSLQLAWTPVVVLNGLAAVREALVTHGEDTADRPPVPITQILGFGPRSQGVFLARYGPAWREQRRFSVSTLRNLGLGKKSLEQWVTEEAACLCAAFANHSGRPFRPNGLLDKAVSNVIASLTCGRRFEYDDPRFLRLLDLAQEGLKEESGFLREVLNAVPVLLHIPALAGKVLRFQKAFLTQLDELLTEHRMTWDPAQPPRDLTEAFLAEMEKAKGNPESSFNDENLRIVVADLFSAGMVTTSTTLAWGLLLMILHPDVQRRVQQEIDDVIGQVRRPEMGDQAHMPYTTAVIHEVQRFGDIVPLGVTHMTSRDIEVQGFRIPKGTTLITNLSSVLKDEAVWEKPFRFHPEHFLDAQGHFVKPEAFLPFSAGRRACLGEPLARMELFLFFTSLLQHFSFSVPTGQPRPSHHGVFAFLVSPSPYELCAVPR
# How it was run: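 Cell-free P450-Glo system: CYP2D6 with proluciferin substrate was pre-incubated with compound for 10 min, then reacted with NADPH regeneration for 1 h at room temperature. Luciferin product was detected after 20 min, and data were reported as relative luminescence units.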
# [8] = target: Cytochrome P450 2C19 (Homo sapiens) (UniProt P33261); experiment: Cytochrome P450 Family 2 Subfamily C Member 19 (CYP2C19) small molecule antagonists: luciferase reporter qHTS assay (AID 1671197); further: nearly all actives have a fitted effect of over 65% in size; further: potency means the concentration at half of the fitted maximal effect
# Chain of Cytochrome P450 2C19 (Homo sapiens) (P33261 whole entry, looked up): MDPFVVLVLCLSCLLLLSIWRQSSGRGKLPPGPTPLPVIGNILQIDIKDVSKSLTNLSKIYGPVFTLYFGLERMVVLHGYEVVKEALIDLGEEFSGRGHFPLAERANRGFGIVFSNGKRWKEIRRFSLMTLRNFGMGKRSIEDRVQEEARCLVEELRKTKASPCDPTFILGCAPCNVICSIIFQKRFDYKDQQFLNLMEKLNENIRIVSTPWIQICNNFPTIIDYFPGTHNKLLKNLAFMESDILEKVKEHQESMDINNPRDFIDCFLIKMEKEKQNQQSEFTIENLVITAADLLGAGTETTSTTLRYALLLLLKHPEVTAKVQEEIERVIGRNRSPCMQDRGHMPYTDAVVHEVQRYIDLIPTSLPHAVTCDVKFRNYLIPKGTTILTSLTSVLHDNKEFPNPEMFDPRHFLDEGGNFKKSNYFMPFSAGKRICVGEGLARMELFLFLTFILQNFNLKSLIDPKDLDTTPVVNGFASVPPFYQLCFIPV
# How it was run: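 Quantitative high-throughput screen of the Tox21 library using CYP2C19 with proluciferin substrate. Reaction: NADPH regeneration, 37C, 1 h, after 10 min compound preincubation at room temperature. Readout: luminescence.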
# [9] = target: Cytochrome P450 2C9 (Homo sapiens) (UniProt P11712); experiment: Cytochrome P450 Family 2 Subfamily C Member 9 (CYP2C9) small molecule antagonists: luciferase reporter qHTS assay (AID 1671198); further: nearly all actives have a fitted effect of over 50% in size; further: potency means the concentration at half of the fitted maximal effect
# Chain of Cytochrome P450 2C9 (Homo sapiens) (P11712 whole entry, looked up): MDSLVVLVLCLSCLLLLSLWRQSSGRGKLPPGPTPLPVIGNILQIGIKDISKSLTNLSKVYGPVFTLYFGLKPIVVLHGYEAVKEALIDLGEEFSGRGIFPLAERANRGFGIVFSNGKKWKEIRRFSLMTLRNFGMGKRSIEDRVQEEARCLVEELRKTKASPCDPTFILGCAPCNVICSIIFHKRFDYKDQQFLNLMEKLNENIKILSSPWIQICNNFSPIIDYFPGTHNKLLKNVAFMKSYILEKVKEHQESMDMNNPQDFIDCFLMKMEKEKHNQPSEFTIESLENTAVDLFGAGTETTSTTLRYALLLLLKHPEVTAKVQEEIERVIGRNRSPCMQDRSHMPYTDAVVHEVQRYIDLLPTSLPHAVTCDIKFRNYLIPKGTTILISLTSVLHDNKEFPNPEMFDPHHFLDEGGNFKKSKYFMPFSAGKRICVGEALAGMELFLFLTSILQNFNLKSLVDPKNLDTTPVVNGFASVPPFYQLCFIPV
# How it was run: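 P450-Glo proluciferin substrate with CYP2C9 enzyme; 10 min RT preincubation, then NADPH regeneration 1 h at 37C; luciferin detection reagent 20 min RT, luminescence in relative luminescence units.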
# [10] = target: Cytochrome P450 1A2 (Homo sapiens) (UniProt P05177); experiment: Cytochrome P450 Family 1 Subfamily A Member 2 (CYP1A2) small molecule antagonists: luciferase reporter qHTS assay (AID 1671199); further: nearly all actives have a fitted effect of over 50% in size; further: potency means the concentration at half of the fitted maximal effect
# Chain of Cytochrome P450 1A2 (Homo sapiens) (P05177 whole entry, looked up): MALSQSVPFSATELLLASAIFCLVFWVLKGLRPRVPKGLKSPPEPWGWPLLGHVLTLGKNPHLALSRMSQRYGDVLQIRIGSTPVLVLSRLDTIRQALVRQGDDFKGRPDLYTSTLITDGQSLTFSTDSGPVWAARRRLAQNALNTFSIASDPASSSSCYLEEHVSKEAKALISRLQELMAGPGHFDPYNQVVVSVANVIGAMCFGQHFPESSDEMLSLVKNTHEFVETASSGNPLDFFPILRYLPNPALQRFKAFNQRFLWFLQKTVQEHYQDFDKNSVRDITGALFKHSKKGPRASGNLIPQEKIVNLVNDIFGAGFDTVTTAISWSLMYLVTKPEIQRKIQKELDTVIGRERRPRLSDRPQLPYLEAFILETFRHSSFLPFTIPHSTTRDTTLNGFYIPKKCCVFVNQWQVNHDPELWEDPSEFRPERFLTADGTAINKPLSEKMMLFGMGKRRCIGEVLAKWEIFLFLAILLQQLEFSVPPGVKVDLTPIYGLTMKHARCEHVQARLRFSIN
# How it was run: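 P450-Glo CYP1A2 enzyme–proluciferin substrate mix with compound 10 min at room temperature, then NADPH regeneration 1 h at room temperature. Luciferin detection reagent added, luminescence read after 20 min; furafylline positive control.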
# [11] = target: Voltage-gated inwardly rectifying potassium channel KCNH2 (Homo sapiens) (UniProt Q12809); experiment: Human Ether-a-go-go-Related Gene (hERG) channel small molecule antagonists: fluorescence cell-based qHTS assay (AID 1671200)
# Chain of Voltage-gated inwardly rectifying potassium channel KCNH2 (Homo sapiens) (Q12809 whole entry, looked up): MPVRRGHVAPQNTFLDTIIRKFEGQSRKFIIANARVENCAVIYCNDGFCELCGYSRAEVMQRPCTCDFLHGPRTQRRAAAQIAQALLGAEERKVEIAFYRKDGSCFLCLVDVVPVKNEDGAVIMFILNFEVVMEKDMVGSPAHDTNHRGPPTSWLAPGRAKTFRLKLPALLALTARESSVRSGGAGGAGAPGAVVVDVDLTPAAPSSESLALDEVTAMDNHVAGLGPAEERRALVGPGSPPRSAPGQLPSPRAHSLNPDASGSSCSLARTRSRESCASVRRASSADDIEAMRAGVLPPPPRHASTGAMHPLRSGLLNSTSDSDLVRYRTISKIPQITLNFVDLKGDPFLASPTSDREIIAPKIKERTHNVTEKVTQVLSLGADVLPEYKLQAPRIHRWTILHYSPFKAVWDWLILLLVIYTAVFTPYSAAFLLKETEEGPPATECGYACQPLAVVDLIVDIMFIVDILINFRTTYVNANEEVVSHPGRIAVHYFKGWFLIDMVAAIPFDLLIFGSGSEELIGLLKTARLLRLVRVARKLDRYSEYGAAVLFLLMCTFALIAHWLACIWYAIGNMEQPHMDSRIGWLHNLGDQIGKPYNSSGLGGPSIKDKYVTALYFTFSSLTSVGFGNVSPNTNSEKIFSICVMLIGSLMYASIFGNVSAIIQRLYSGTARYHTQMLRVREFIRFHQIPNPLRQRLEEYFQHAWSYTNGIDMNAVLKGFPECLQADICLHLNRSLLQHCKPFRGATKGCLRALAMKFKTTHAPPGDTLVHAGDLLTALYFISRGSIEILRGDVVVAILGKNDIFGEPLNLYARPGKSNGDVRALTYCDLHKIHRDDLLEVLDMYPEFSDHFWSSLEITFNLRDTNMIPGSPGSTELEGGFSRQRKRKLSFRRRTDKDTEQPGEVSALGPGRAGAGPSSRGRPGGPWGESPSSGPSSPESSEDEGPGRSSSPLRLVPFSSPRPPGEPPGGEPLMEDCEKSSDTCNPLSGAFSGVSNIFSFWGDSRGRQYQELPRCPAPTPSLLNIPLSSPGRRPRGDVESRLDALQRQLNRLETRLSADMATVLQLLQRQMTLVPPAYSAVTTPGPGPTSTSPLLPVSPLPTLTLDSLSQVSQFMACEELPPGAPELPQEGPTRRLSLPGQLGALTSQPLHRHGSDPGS
# How it was run: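 Fluorescence at 540 nm emission (480 nm excitation) was recorded kinetically for 2 min at 1-second intervals once the thallium-containing stimulus reached cells previously loaded with FluxOR II dye.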
# [12] = target: Cytochrome P450 3A4 (Homo sapiens) (UniProt P08684); experiment: Cytochrome P450 Family 3 Subfamily A Member 4 (CYP3A4) small molecule antagonists: luciferase reporter qHTS assay (AID 1671201); further: nearly all actives have a fitted effect of over 50% in size; further: potency means the concentration at half of the fitted maximal effect
# Chain of Cytochrome P450 3A4 (Homo sapiens) (P08684 whole entry, looked up): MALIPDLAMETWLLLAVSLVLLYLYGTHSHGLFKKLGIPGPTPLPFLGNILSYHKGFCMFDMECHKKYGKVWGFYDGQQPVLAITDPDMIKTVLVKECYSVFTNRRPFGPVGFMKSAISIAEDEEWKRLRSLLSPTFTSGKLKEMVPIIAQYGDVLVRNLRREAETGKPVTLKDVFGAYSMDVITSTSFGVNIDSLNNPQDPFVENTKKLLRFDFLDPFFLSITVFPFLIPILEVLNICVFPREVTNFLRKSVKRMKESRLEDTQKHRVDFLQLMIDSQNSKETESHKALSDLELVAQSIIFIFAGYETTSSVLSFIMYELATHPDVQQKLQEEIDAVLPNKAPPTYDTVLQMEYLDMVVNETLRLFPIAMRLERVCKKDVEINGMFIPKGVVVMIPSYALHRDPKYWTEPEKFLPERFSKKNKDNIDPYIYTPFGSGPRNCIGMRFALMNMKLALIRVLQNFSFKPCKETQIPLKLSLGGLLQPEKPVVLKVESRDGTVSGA
# How it was run: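 qHTS, 1536-well. CYP3A4 + proluciferin substrate, cpd 10 min RT → NADPH regen 1 h RT → detection reagent 20 min → luminescence (RLU). Ketoconazole positive control.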
# [13] = target: Nuclear receptor subfamily 1 group I member 2 (Rattus norvegicus) (UniProt Q9R1A7); experiment: Rat pregnane X receptor (rPXR) activation by small molecules, qHTS assay (AID 1346983); details: rPXR luciferase reporter cells, One-Glo luminescence, 24 h; max activation: active compounds read high; further: nearly all actives have a fitted effect of over 20% in size
# Chain of Nuclear receptor subfamily 1 group I member 2 (Rattus norvegicus) (Q9R1A7 whole entry, looked up): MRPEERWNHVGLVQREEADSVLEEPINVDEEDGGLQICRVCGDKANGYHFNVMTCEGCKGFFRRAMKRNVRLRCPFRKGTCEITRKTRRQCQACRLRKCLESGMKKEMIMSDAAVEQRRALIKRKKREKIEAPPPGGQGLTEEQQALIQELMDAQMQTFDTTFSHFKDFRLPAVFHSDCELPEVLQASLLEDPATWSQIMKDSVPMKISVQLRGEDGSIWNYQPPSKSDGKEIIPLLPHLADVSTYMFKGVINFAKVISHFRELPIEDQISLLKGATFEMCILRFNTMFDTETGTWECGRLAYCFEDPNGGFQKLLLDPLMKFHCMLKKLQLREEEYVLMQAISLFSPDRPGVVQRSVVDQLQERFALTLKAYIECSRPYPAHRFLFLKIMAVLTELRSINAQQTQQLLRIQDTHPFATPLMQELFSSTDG
# How it was run: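 Cell-based rPXR activation assay: rPXR cells, 2,000 per well, rested 5hr at 37 C, then exposed to compounds in DMSO for 24 hr at 37 C. Luciferase activity read by One-Glo luminescence after 30 min at room temperature.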
# [14] = target: Nuclear receptor subfamily 1 group I member 2 (Homo sapiens) (UniProt O75469); experiment: CYP3A4 induction through human pregnane X receptor (PXR) by small molecules, qHTS assay (AID 1346984); further: nearly all actives have a fitted effect of over 40% in size
# How it was run: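 DPX-2 HepG2 cells carrying a PXR response element and CYP3A4-promoter luciferase construct, treated with compounds 24 hr at 37C. Then P450-Glo CYP3A4 Luciferin-IPA substrate (3uM final) for 3 hr at 37C, One-Glo added, luminescence read.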
# [15] = target: Nuclear receptor subfamily 1 group I member 2 (Homo sapiens) (UniProt O75469); experiment: Human pregnane X receptor (PXR) activation by small molecules, qHTS assay (AID 1346985); further: nearly all actives have a fitted effect of over 40% in size
# How it was run: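 DPX-2 cells (HepG2 co-transfected with a PXR response element and a CYP3A4-promoter luciferase construct) were seeded at 2,000 per well, rested 5 hr at 37C, then exposed to DMSO-dissolved compounds for 24 hr. Activation was read as luciferase luminescence.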
SMILES,Potency [1],Potency [2],Potency [3],outcome [4],Potency [5],Potency [6],Potency [7],Potency [8],Potency [9],Potency [10],Potency [11],Potency [12],max activation [13],Potency [14],Potency [15]
CCCCCCCCCCCCCCCC(=O)OCC,inactive,inactive,inactive,inactive,inactive,inactive,inactive,inactive,inactive,inactive,inactive,inactive,–,–,–
CCOC(=O)c1c(N)sc2c1CCN(Cc1ccccc1)C2,inactive,inactive,inactive,inactive,inactive,inactive,0.0219 µM (active),0.871 µM (active),3.47 µM (active),15.5 µM (active),–,–,-1.17%,inactive,inactive
CC[C@@H](CO)NCCN[C@@H](CC)CO,inactive,inactive,inactive,inactive,inactive,inactive,inactive,inactive,inactive,inactive,inactive,–,2.2%,inactive,inactive
CCN(CC)C(=O)N1CCN(C)CC1,inactive,inactive,inactive,inactive,inactive,inactive,inactive,inactive,–,–,inactive,–,-2.03%,inactive,inactive
CS(=O)(=O)c1ccc([C@@H](C[C@H]2CCC(=O)C2)C(=O)Nc2cnccn2)cc1Cl,inactive,inactive,inactive,inactive,inactive,inactive,–,–,–,–,–,–,–,–,–
CC(C)(C(=O)c1cccnc1)c1cccnc1,inactive,inactive,inactive,inactive,inactive,inactive,–,inactive,inactive,inactive,inactive,–,-1.51%,inactive,inactive
N[C@@H](Cc1cc(I)c(O)c(I)c1)C(=O)O,inactive,inactive,23.7 µM (active),inactive,inactive,inactive,inactive,inactive,38.9 µM (active),inactive,inactive,–,–,–,–
CC(=O)N[C@@H](Cc1ccc(O)cc1)C(=O)O,inactive,inactive,inactive,inactive,inactive,inactive,inactive,inactive,inactive,inactive,inactive,inactive,-1.6%,inactive,inactive
CC(=O)NNC(C)=O,inactive,inactive,inactive,inactive,inactive,inactive,inactive,inactive,inactive,inactive,inactive,inactive,–,–,–
CNC1CCCN(c2c(F)cc3c(=O)c(C(=O)O)cn(C4CC4)c3c2OC)C1 (configuration not stated),inactive,inactive,inactive,inactive,inactive,inactive,inactive,–,inactive,inactive,–,–,-1.63%,inactive,inactive
O=C(O)CO,inactive,inactive,inactive,inactive,inactive,inactive,inactive,inactive,inactive,inactive,inactive,inactive,–,–,–
NC(=O)CCCCC(N)=O,inactive,inactive,inactive,inactive,inactive,inactive,inactive,inactive,inactive,inactive,inactive,–,–,–,–
CC(C)CC(O)CC(C)C,inactive,inactive,inactive,inactive,inactive,inactive,inactive,inactive,inactive,inactive,inactive,inactive,–,–,–
Cc1cn([C@H]2C[C@H](F)[C@@H](CO)O2)c(=O)[nH]c1=O,inactive,inactive,inactive,inactive,inactive,inactive,–,inactive,inactive,–,inactive,inactive,-7.91%,inactive,inactive
COc1ccc(C(=O)NCc2ccc(OCCN(C)C)cc2)cc1OC,inactive,inactive,inactive,inactive,inactive,inactive,inactive,inactive,inactive,inactive,inactive,inactive,-0.841%,inactive,inactive
O=C(O)c1cccc(C[C@@H]2COc3ccc(OCc4nc5cc(F)ccc5s4)cc3[C@@H]2O)c1,inactive,inactive,inactive,inactive,inactive,inactive,inactive,inactive,40 µM (active),31.8 µM (active),inactive,–,–,–,–
Cc1c(C2(c3cc(Br)c(O)c(Br)c3C)OS(=O)(=O)c3ccccc32)cc(Br)c(O)c1Br,14.9 µM (active),inactive,16.7 µM (active),inactive,18.8 µM (active),inactive,24.4 µM (active),15.4 µM (active),10.9 µM (active),13.7 µM (active),inactive,27.4 µM (active),–,–,–
C1CCCCC1,inactive,inactive,inactive,inactive,inactive,inactive,inactive,inactive,inactive,inactive,inactive,–,–,–,–

SMILES,Potency [1],Potency [2],Potency [3],outcome [4],Potency [5],Potency [6],Potency [7],Potency [8],Potency [9],Potency [10],Potency [11],Potency [12],max activation [13],Potency [14],Potency [15]
O=C1CC[C@@H](C(=O)O)N1,inactive,inactive,inactive,inactive,inactive,inactive,–,inactive,inactive,inactive,inactive,inactive,-5.25%,inactive,inactive
Nc1ccc(S(=O)(=O)NCc2ccccc2)cc1,inactive,inactive,inactive,inactive,inactive,inactive,inactive,2.19 µM (active),inactive,inactive,inactive,–,-1.8%,inactive,inactive
CC[C@H]1OC(=O)[C@H](C)[C@@H](O[C@H]2C[C@@](C)(OC)[C@@H](O)[C@H](C)O2)[C@H](C)[C@@H](O[C@@H]2O[C@H](C)C[C@H](N(C)C)[C@H]2O)[C@](C)(O)C[C@@H](C)CN(C)[C@H](C)[C@@H](O)[C@]1(C)O,18.1 µM (active),inactive,inactive,inactive,inactive,inactive,inactive,–,inactive,inactive,inactive,–,–,–,inactive
CC(C)C(O)C(C)(C)CO (configuration not stated),inactive,inactive,inactive,inactive,inactive,inactive,32.7 µM (active),41.2 µM (active),65.3 µM (active),65.3 µM (active),inactive,–,–,–,–
C=CC(=O)O,inactive,inactive,inactive,inactive,inactive,inactive,inactive,–,–,inactive,inactive,inactive,-1.96%,inactive,inactive
ClC1=C(Cl)C1(Cl)Cl,inactive,inactive,inactive,inactive,inactive,inactive,inactive,inactive,inactive,inactive,inactive,inactive,–,–,–
COc1ccc(CCN(C)CCCN2CCc3cc(OC)c(OC)cc3CC2=O)cc1OC,inactive,inactive,inactive,inactive,inactive,inactive,inactive,–,inactive,inactive,–,inactive,3.44%,inactive,inactive
Cc1c[nH]c2ccccc12,inactive,inactive,inactive,inactive,inactive,inactive,inactive,inactive,inactive,14.4 µM (active),inactive,inactive,-6.59%,inactive,inactive
CCN(Cc1cccc(S(=O)(=O)O)c1)c1ccc(C(=C2C=CC(=[N+](CC)Cc3cccc(S(=O)(=O)O)c3)C=C2)c2ccccc2S(=O)(=O)[O-])cc1,17.3 µM (active),inactive,17.3 µM (active),inactive,17.3 µM (active),inactive,17.9 µM (active),17.9 µM (active),11.3 µM (active),17.9 µM (active),inactive,–,–,–,–
CNc1c2c(nn1C)CCCC2,inactive,inactive,inactive,inactive,inactive,inactive,inactive,–,inactive,inactive,inactive,inactive,-2.75%,inactive,inactive
CC(C)OC(=O)c1ccccc1C(=O)OC(C)C,inactive,inactive,inactive,inactive,inactive,inactive,inactive,79.6 µM (active),39.9 µM (active),3.56 µM (active),inactive,–,–,–,–
CC(C)Cc1ccc(CC(=O)O)cc1,inactive,inactive,inactive,inactive,inactive,inactive,–,inactive,–,inactive,inactive,inactive,-5.33%,inactive,inactive
O=c1[nH]c2cc(C(F)(F)F)c(N3CCOCC3)cc2n(CP(=O)(O)O)c1=O,inactive,inactive,inactive,inactive,inactive,inactive,inactive,inactive,inactive,inactive,inactive,inactive,-2.81%,inactive,inactive
CC(C)C1CCC(C(=O)N[C@H](Cc2ccccc2)C(=O)O)CC1 (some centres not stated),inactive,inactive,inactive,inactive,inactive,inactive,inactive,–,11 µM (active),inactive,inactive,inactive,-2.46%,–,inactive
Cc1ccc(N(CCO)CCO)cc1,inactive,inactive,inactive,inactive,inactive,inactive,inactive,17.8 µM (active),39.9 µM (active),31.7 µM (active),inactive,inactive,–,–,–
O=C(NC(Cc1cc(=O)[nH]c2ccccc12)C(=O)O)c1ccc(Cl)cc1 (configuration not stated),inactive,inactive,inactive,inactive,inactive,inactive,inactive,inactive,inactive,inactive,inactive,inactive,-0.429%,inactive,inactive
O=C(O)CNC(=O)c1ccccc1I,inactive,inactive,inactive,inactive,inactive,inactive,inactive,–,inactive,–,inactive,inactive,0.066%,inactive,inactive
